Source: PubChem BioAssay (National Center for Advancing Translational Sciences (NCATS))
TDP1 cell noCPT: qHTS for Inhibitors of human tyrosyl-DNA phosphodiesterase 1 (TDP1): qHTS in cells in absence of CPT. hit rate 15% among 420,000. DT40 Tdp1-/- hTDP1 cells, no CPT, ATP luminescence, 48 h. Potency, µM (titrated, usually from 46.2 µM), for inactives: at the top dose activity change, negative = growth inhibition, usual class: inhibitors; note: potency is the fitted concentration of half-maximal effect; nearly all actives have a fitted effect of over 55% in size
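Luminescent ATP content (CellTiter-Glo) served as the growth readout. Knockout chicken DT40 cells expressing human TDP1 were exposed to compounds without camptothecin for a minimum 48 hr at 37 °C.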
uPA surface inh: cell surface uPA generation inhibition; Potency, µM (titrated, usually from 38.3 µM), for inactives: at the top dose activity change, negative = inhibition, actives largely listed as inhibitors; AID 540303; cell surface uPA generation assay, qHTS; hit rate 0.31% among 330,000; active = well fitted inhibition curve with a large enough effect; inconclusive = small, poorly fitted or top-dose-only effect; inactive = no such curve, though single readings can be large or run the other way; tested in mouse RAW 264.7 cells; note: potency is the fitted concentration of half-maximal effect; nearly all actives have a fitted effect of over 55% in size
IL1B secr inh: blocks inflammasome-driven IL-1 beta release; THP-1 LPS/ATP IL-1B secretion, AlphaLISA, 16 h; active compounds read low; activity change, % at 57.5 µM; hit rate 4.7% among 360,000; AID 743279; in the data active = activity change below about -50%; inconclusive = mostly about -30% to -49%
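Secreted IL-1B measured by AlphaLISA bead assay after 16 h compound exposure of THP-1 cells; compounds (final up to 57.5 uM) added 1 h before LPS (250 ng/mL) and ATP (1.25 mM) stimulation; lower signal means less secretion.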
HT1080 IDH1KD tx: HT-1080 IDH1 knockdown cell toxicity (counter line); hit rate 2% among 360,000; Potency, µM (series often up to 46.1 µM), for inactives: top-dose activity, negative = toxicity, most hits filed as cytotoxic; HT-1080 IDH1 knockdown viability, ATP luminescence, 48 h;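 note: potency is the fitted concentration of half-maximal effect; 0% = DMSO wells and -100% = cell-free medium wells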
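Luminescent ATP read-out (CellTiter-Glo, 10 min at room temperature) after 48 h compound exposure at 37 °C gave viability of IDH1-knockdown HT-1080 cells. Activity was normalised to DMSO and cell-free wells, then fitted as concentration-response curves.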
HT1080NT lethal: kills 2HG-producing HT-1080-NT fibrosarcoma cells; HT-1080-NT fibrosarcoma viability, CellTiter-Glo ATP luminescence, 48 h; Potency, µM (doses to about 46.1 µM), inactives show top-dose activity, negative = less viability, usual class: cytotoxic; hit rate 1.6% among 360,000;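 note: NT is the 2HG producing partner of a matched IDH1 knockdown line; potency is the fitted concentration of half-maximal effect; 0% = DMSO-treated cells and -100% = media-only wells without cells; nearly all actives have a fitted effect of over 55% in size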
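Toxicity toward the 2HG-producing NT line was scored as %Activity, normalised to DMSO and no-cell wells, from CellTiter-Glo luminescence after 48 hours' treatment.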
TDP1 cell CPT: DT40-hTDP1 cell growth loss with CPT; Potency, µM (series often up to 46.2 µM), for inactives: top-dose activity change, negative = growth inhibition, most hits filed as inhibitors; chicken DT40 Tdp1-/-;hTDP1 cells + 20 nM CPT, ATP luminescence, 48 h; hit rate 12% among 420,000; note: potency is the fitted concentration of half-maximal effect; nearly all actives have a fitted effect of over 55% in size
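Chicken DT40 Tdp1-/- cells stably complemented with human TDP1 were seeded at 400 cells/well in medium containing 20 nM camptothecin, exposed to pin-transferred compounds, and grown at 37 °C for at least 48 hr. Viability was read as ATP luminescence.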
* marks the source's active call; other numbers are inactive results; u = inconclusive; x = no result given; ! = a repeat was not active. In the library only some 19% were active in any assay of this set; here they are far more common. Unless noted, calls come from the whole dose curve; as a rule, active = well fitted curve in the direction sought with a large enough effect; inconclusive = small, poorly fitted or top-dose-only effect, or another doubt; inactive = no such curve, though single readings can be large; an effect the other way counts as inactive or inconclusive. Unless noted, % is set by controls: 0 for no effect and ±100 for the full control effect.

SMILES | TDP1 cell noCPT | uPA surface inh | IL1B secr inh | HT1080 IDH1KD tx | HT1080NT lethal | TDP1 cell CPT
Cc1nc2ccccn2c1-c1csc(NCc2ccco2)n1 | 21µM* | -6% | u | -25% | -27% | 13µM*
CC(C(=O)NCC1CCCCC1)N(C)Cc1ccc(Cl)cc1 (stereo not given) | 18µM* | -2% | -23 | -16% | -17% | u
CC(C(=O)NCCN1C(=O)S/C(=C\c2cccnc2)C1=O)N1C(=O)c2ccccc2C1=O (stereo not given) | 12% | -3% | 6 | -1% | -2% | -30%
COc1cc(C=O)c(Br)cc1OC1CCCC1 | u | -1% | 0 | -1% | -3% | 1%
COc1cc(C(=O)OCCCN2CCCN(CCCOC(=O)c3cc(OC)c(OC)c(OC)c3)CC2)cc(OC)c1OC | 24µM* | -18% | -22 | u | u | 17µM*!
CCOc1ccc(NC(=O)c2cc(S(=O)(=O)N3CCc4ccccc43)ccc2F)cc1 | 9.2µM* | x | x | x | x | 8.2µM*
C[C@@H]1CN([C@H](C)CO)C(=O)c2cc(-c3ccc(C(=O)N(C)C)cc3)cnc2O[C@@H]1CN(C)C(=O)c1cccnc1 | 8% | x | 6 | 0% | 14% | 4%
Cc1ccc(-c2nn(-c3cccc(F)c3)cc2CNCc2cccnc2)o1 | u | 2% | u | -16% | -17% | u
C[C@@H]1COC(=O)[C@H](Cc2ccc(F)cc2)CC/C=C/C[C@@H](CC(=O)N[C@H](CO)Cc2ccccc2)C(=O)N1 | u | -4% | -4 | 9% | 13% | u
Cc1ccc(Cl)cc1NC(=O)c1oc2ccc(S(=O)(=O)N3CCCCCC3)cc2c1C | -20% | x | x | x | x | -27%
CNC(=O)COC(=O)/C=C/c1nc2ccccc2s1 | u | -8% | -29 | -7% | -3% | 2%
CCc1c(C)nc2ncnn2c1N1CCC(C(=O)Nc2ccc(C)cc2)CC1 | 15µM* | -15% | -8 | u | u | 21µM*
Cc1ccc(C2C(C(=O)c3cccs3)=C(O)C(=O)N2c2nnc(C)s2)cc1 (stereo not given) | -24% | 6% | -17 | 3% | 1% | 0%
C=C[C@@H]1c2cc(C)ccc2N(S(=O)(=O)c2ccc(C)cc2)[C@H](c2ccccc2C(F)(F)F)C1(C#N)C#N | u | -16% | 24 | -2% | -17% | 8.2µM*
Cc1ccc(N2C(S)=C(C#N)C(=O)NC2c2ccco2)cc1 (stereo not given) | u | -3% | 39 | 0% | u | 23µM*
O=C(C=Cc1ccccc1Cl)c1ccccc1 | 16µM* | -6% | -11 | u | 23µM* | u
CC(C)Oc1ccc(C(=O)N2CCC(c3nc4ccccc4s3)CC2)cc1 | u | x | x | x | x | -30%
COCCN(Cc1ccccc1)C(=O)C1CCN(C(=O)Nc2ccccc2)CC1 | -1% | 2% | -6 | -2% | 5% | 4%
CCOCC(=O)Nc1nc2ccc(OC)cc2s1 | u | -5% | -3 | 0% | 6% | u
CCOC(=O)CSc1nc(-c2ccc(F)cc2)cc(C(F)(F)F)c1C#N | -21% | x | x | x | x | -4%
C=CC(C)(O)CC/C=C(\C)CCC=C(C)C (stereo not given) | -12% | x | x | x | x | 5%
CCN1C(=O)C2C(c3ccccc3F)NC(Cc3ccc(O)cc3)(C(=O)OC)C2C1=O (stereo not given) | u | 1% | 27 | -5% | 1% | u
O=C(Nc1ccccc1F)c1csc([C@@H]2C[C@H](O)[C@@H](CO)O2)n1 | -2% | x | 22 | 13% | u | -14%
CCC1(c2ccc(F)cc2)NC(=O)N(CC(=O)N2c3ccccc3CC2C)C1=O (stereo not given) | u | 12% | 4 | -2% | -16% | u
